Our source for the apoptosis values is PubChem BioAssay AID624396 (The Scripps Research Institute Molecular Screening Center, 2012).

The test system of this assay is MCL1 1780. The assay is described as follows: pro-apoptotic nuclear morphology in cancer cells – imaging, DAPI staining, cell line panel, probe, mechanism study for MCL1-BIM inhibitor project, late-stage follow-up (AID 624396). As to conditions: at 25 µM, hits give high values.

Calls of active or inactive are those of the source.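 Rule for the calls: active = over 15% of cells apoptotic at 25 µM, or half-maximal dose of 10 µM or lower; inactive = the rest.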

`CCN1CCN(C(c2ccc(C(F)(F)F)cc2)c2ccc3cccnc3c2O)CC1` (stereo unspecified): the apoptosis was 99% (active).
